Records with an inconclusive call do not appear. Active and inactive are the calls of the source. Unless noted, calls come from the whole dose curve; as a rule, active = well fitted curve in the direction sought with a large enough effect in the repeat runs; inconclusive = weak or mixed curves; inactive = no such curve, though single readings can be large; an effect the other way counts as inactive or inconclusive.
What was measured:
[1] = biological target: Thyrotropin-releasing hormone receptor (Homo sapiens) (UniProt P34981); test: qHTS assay to identify small molecule agonists of the thyrotropin-releasing hormone receptor (TRHR) signaling pathway (AID 1346891; calls by dose curve;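 note: HEK293 cells expressing TRHR with calcium dye readout; series mostly up to about 58 µM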)
Chain of Thyrotropin-releasing hormone receptor (Homo sapiens) (P34981 whole entry, looked up): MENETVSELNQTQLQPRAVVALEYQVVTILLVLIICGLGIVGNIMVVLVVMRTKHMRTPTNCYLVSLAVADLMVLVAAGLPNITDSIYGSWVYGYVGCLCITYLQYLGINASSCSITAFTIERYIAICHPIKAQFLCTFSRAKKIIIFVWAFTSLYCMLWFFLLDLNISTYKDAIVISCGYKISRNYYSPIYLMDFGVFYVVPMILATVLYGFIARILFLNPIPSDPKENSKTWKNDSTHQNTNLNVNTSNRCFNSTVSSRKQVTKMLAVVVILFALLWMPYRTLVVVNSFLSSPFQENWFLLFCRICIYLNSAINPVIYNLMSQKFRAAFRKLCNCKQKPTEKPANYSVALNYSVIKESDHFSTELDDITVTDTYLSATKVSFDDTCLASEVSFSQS
Method in brief: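 Agonist-mode calcium mobilisation screen: TRHR-transfected HEK293 cells cultured overnight (18 h), dye-loaded for 2 h at 37 °C, exposed to compounds, and monitored by fluorescence for 3 min.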

[2] = Human pregnane X receptor (PXR) small molecule agonists, qHTS cell viability counter screen (AID 1346977); note: nearly all actives have a fitted effect of over 50% in size
Method in brief: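 Measures live-cell protease fluorescence (CellTiter-Fluor) in PXR-Luc HepG2 cells treated 24hr with compounds at 37C. Cells had 5hr to attach before pin transfer of DMSO solutions.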

[3] = Caspase-3/7 induction in HepG2 cells by small molecules, qHTS assay (AID 1346978); note: nearly all actives have a fitted effect of over 15% in size
Method in brief: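 Caspase-3/7 induction was measured by Caspase-Glo 3/7 luminescence (30 min, room temperature) after a 17 hr compound exposure of wild-type HepG2 cells seeded at 2,000 per well and pre-incubated 5 hr.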

[4] = Caspase-3/7 induction in CHO-K1 cells by small molecules, qHTS cell viability counter screen (AID 1346979); note: nearly all actives have a fitted effect of over 35% in size
Method in brief: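 In the same wells as the caspase read, viability of compound-treated wild-type CHO-K1 cells was assessed using CellTiter-Fluor, added after 16hr at 37C and measured by fluorescence following 1hr further incubation.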

[5] = Caspase-3/7 induction in CHO-K1 cells by small molecules, qHTS assay (AID 1346980); note: nearly all actives have a fitted effect of over 15% in size
Method in brief: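 Luminescent Caspase-Glo 3/7 read (30min, room temperature) quantified apoptosis induction. Cells were wild-type CHO-K1, treated with compound for 17hr at 37 C and 5% CO2.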

[6] = Caspase-3/7 induction in HepG2 cells by small molecules, qHTS cell viability counter screen (AID 1346981); note: series mostly up to about 92 µM; nearly all actives have a fitted effect of over 30% in size
Method in brief: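 Wild-type HepG2 cells, 2,000/well, settled 5 hr at 37 C, 5% CO2 before compound addition. Viability read by CellTiter-Fluor fluorescence, reagent added after 16 hr compound exposure, then 1 hr at 37C, in the same wells as the caspase read.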

[7] = biological target: Nuclear receptor subfamily 1 group I member 2 (Homo sapiens) (UniProt O75469); test: Human pregnane X receptor (PXR) small molecule agonists, qHTS assay (AID 1346982); note: nearly all actives have a fitted effect of over 35% in size; note: potency is the fitted concentration of half-maximal effect
Chain of Nuclear receptor subfamily 1 group I member 2 (Homo sapiens) (O75469 whole entry, looked up): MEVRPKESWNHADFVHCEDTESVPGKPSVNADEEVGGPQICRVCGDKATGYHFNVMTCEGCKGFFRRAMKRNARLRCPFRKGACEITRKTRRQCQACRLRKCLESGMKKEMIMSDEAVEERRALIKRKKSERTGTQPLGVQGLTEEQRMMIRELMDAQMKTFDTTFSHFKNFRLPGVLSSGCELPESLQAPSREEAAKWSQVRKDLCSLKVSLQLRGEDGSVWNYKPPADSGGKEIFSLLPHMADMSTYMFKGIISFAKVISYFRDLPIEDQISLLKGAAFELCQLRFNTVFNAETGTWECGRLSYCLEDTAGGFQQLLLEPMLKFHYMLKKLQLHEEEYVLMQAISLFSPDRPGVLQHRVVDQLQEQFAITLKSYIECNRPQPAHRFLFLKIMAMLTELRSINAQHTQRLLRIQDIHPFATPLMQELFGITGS
Method in brief: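 PXR-Luc HepG2 reporter cells (CYP3A4-driven luciferase) in 5% charcoal-stripped FBS medium, plated 5 h before compound addition, then treated 24 h at 37C. Luciferase read by ONE-Glo luminescence after 30 min at room temperature.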

[8] = biological target: Cytochrome P450 2D6 (Homo sapiens) (UniProt P10635); test: Cytochrome P450 Family 2 Subfamily D Member 6 (CYP2D6) small molecule antagonists: luciferase reporter qHTS assay (AID 1671196); note: nearly all actives have a fitted effect of over 50% in size; note: potency is the fitted concentration of half-maximal effect; for activity change, negative = inhibition: series mostly up to about 120 µM
Chain of Cytochrome P450 2D6 (Homo sapiens) (P10635 whole entry, looked up): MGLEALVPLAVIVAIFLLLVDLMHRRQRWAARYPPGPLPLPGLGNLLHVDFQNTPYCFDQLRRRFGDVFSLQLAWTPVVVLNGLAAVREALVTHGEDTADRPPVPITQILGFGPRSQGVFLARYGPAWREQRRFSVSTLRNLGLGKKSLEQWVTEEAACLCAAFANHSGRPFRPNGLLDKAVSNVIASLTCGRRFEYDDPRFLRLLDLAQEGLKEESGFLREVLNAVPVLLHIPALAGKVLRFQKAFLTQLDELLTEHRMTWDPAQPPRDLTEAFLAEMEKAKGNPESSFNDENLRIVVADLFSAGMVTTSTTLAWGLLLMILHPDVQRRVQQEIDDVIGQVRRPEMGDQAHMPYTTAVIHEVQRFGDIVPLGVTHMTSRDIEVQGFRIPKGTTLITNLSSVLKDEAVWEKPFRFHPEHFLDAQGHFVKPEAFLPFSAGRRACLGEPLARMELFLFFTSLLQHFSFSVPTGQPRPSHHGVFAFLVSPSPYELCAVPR
Method in brief: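 Cell-free P450-Glo system: CYP2D6 with proluciferin substrate was pre-incubated with compound for 10 min, then reacted with NADPH regeneration for 1 h at room temperature. Luciferin product was detected after 20 min, and data were reported as relative luminescence units.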

[9] = biological target: Cytochrome P450 2C9 (Homo sapiens) (UniProt P11712); test: Cytochrome P450 Family 2 Subfamily C Member 9 (CYP2C9) small molecule antagonists: luciferase reporter qHTS assay (AID 1671198); note: nearly all actives have a fitted effect of over 50% in size; note: potency is the fitted concentration of half-maximal effect; for activity change, negative = inhibition: series mostly up to about 120 µM
Chain of Cytochrome P450 2C9 (Homo sapiens) (P11712 whole entry, looked up): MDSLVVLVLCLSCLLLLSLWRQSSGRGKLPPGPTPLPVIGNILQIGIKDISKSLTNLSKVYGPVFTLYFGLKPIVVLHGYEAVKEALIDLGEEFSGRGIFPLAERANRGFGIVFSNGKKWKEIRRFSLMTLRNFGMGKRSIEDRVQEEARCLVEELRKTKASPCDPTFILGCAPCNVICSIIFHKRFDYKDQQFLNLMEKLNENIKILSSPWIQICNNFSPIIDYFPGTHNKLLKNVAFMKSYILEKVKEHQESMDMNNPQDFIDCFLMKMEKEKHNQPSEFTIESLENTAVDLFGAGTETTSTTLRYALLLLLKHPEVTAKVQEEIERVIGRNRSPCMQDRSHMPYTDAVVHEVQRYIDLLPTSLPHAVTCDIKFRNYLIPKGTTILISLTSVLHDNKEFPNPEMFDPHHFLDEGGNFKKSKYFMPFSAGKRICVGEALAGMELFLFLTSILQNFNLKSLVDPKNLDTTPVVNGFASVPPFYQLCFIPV
Method in brief: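 Enzyme-substrate mix preincubated with compound 10 min at room temperature; reaction started with NADPH regeneration solution, 1 h 37C. Luminescent luciferin product read after 20 min detection reagent.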

[10] = biological target: Cytochrome P450 1A2 (Homo sapiens) (UniProt P05177); test: Cytochrome P450 Family 1 Subfamily A Member 2 (CYP1A2) small molecule antagonists: luciferase reporter qHTS assay (AID 1671199); note: nearly all actives have a fitted effect of over 50% in size; note: potency is the fitted concentration of half-maximal effect; for activity change, negative = inhibition: series mostly up to about 120 µM
Chain of Cytochrome P450 1A2 (Homo sapiens) (P05177 whole entry, looked up): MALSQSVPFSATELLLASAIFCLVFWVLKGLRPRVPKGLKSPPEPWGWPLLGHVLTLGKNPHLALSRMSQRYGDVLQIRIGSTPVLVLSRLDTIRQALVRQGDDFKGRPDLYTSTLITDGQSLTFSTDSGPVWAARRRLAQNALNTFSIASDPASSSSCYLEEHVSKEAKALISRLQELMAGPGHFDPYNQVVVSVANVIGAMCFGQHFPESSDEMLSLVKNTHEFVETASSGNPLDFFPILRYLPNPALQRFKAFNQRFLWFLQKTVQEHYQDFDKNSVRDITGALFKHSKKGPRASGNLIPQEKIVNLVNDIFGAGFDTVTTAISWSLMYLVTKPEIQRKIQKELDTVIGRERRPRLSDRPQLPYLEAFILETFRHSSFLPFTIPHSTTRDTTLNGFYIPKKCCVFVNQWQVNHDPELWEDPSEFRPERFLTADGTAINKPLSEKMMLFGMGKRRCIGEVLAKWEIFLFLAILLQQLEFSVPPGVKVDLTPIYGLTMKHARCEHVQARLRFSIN
Method in brief: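 P450-Glo CYP1A2 enzyme–proluciferin substrate mix with compound 10 min at room temperature, then NADPH regeneration 1 h at room temperature. Luciferin detection reagent added, luminescence read after 20 min; furafylline positive control.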

[11] = biological target: Voltage-gated inwardly rectifying potassium channel KCNH2 (Homo sapiens) (UniProt Q12809); test: Human Ether-a-go-go-Related Gene (hERG) channel small molecule antagonists: fluorescence cell-based qHTS assay (AID 1671200)
Chain of Voltage-gated inwardly rectifying potassium channel KCNH2 (Homo sapiens) (Q12809 whole entry, looked up): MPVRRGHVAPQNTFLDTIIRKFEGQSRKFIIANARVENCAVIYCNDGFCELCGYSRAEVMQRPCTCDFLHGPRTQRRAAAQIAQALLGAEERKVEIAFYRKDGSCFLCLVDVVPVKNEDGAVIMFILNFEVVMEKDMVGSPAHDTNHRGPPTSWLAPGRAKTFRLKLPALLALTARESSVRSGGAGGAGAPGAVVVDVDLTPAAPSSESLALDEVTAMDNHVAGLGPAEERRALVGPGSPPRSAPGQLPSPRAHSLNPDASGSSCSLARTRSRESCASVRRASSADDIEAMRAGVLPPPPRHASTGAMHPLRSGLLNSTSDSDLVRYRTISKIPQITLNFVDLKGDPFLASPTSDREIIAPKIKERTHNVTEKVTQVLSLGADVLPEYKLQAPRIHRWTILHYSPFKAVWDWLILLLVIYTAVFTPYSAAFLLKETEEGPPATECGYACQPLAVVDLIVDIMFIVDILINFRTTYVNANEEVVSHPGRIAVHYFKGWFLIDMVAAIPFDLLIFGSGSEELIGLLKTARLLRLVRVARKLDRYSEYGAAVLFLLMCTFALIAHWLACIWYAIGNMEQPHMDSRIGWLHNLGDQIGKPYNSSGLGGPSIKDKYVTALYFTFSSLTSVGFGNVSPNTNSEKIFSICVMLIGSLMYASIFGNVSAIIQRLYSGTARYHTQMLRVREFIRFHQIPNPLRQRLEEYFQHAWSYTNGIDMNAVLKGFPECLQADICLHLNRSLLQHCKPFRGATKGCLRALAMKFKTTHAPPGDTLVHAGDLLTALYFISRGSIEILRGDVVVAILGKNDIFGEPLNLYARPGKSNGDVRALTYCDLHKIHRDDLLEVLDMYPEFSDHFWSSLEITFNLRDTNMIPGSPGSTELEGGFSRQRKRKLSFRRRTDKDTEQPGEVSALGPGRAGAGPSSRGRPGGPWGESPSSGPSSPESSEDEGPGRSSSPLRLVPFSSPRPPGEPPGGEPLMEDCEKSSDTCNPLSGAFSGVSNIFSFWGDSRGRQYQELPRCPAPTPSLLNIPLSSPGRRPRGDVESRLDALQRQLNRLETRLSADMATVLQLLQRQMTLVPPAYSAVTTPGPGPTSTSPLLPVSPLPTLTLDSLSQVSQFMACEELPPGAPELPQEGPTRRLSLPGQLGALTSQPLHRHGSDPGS
Method in brief: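 Quantitative HTS in hERG-U2OS cells: thallium entry through the channel reports activity, read as continuous 480/540 nm fluorescence over 2 min after stimulus addition.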

[12] = biological target: Cytochrome P450 3A4 (Homo sapiens) (UniProt P08684); test: Cytochrome P450 Family 3 Subfamily A Member 4 (CYP3A4) small molecule antagonists: luciferase reporter qHTS assay (AID 1671201)
Chain of Cytochrome P450 3A4 (Homo sapiens) (P08684 whole entry, looked up): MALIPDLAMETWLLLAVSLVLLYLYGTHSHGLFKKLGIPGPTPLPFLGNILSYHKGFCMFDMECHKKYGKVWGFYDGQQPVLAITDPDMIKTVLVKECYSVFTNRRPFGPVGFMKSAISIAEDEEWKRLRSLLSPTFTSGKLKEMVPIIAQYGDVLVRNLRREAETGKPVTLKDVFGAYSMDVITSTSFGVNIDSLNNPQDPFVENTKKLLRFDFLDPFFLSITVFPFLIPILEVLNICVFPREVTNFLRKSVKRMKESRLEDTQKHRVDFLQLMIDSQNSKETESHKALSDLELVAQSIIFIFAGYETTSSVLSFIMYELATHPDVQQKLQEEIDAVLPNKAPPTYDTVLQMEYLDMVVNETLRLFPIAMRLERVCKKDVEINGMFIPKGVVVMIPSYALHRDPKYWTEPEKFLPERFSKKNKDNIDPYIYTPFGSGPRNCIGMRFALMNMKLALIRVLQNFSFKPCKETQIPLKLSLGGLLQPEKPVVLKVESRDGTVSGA
Method in brief: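 Inhibition of CYP3A4 is measured as loss of light: the enzyme converts a proluciferin substrate to luciferin, detected luminescently. Reaction ran 1 h at room temperature with NADPH regeneration after a 10 min compound preincubation.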

[13] = biological target: Cytochrome P450 2C19 (Homo sapiens) (UniProt P33261); test: Cytochrome P450 Family 2 Subfamily C Member 19 (CYP2C19) small molecule antagonists: luciferase reporter qHTS assay (AID 1671197); note: nearly all actives have a fitted effect of over 65% in size; note: potency is the fitted concentration of half-maximal effect; for activity change, negative = inhibition: series mostly up to about 120 µM
Chain of Cytochrome P450 2C19 (Homo sapiens) (P33261 whole entry, looked up): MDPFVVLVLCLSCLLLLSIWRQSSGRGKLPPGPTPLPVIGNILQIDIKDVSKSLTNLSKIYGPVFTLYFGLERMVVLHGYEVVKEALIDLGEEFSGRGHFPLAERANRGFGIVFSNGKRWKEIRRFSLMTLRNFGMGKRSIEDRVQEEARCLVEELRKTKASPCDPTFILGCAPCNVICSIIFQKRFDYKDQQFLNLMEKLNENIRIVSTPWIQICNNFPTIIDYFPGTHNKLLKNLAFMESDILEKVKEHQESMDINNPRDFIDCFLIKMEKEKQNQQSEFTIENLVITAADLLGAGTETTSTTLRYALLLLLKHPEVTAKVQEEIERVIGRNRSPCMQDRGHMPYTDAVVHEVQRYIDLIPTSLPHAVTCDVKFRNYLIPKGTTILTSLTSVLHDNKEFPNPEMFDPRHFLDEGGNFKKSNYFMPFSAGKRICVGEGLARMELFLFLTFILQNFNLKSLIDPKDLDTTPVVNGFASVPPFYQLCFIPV
Method in brief: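 Light output is proportional to CYP2C19 activity: proluciferin substrate is converted to luciferin, then detected by a luciferin detection reagent that also stops the 1 h, 37C NADPH-driven reaction. Ketoconazole serves as positive control.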
% is set by controls: 0 for no effect and ±100 for the full control effect.

OC[C@H]1O[C@@H]2O[C@H]3[C@H](O)[C@@H](O)[C@@H](O[C@H]4[C@H](O)[C@@H](O)[C@@H](O[C@H]5[C@H](O)[C@@H](O)[C@@H](O[C@H]6[C@H](O)[C@@H](O)[C@@H](O[C@H]7[C@H](O)[C@@H](O)[C@@H](O[C@H]8[C@H](O)[C@@H](O)[C@@H](O[C@H]9[C@H](O)[C@@H](O)[C@@H](O[C@H]1[C@H](O)[C@H]2O)O[C@@H]9CO)O[C@@H]8CO)O[C@@H]7CO)O[C@@H]6CO)O[C@@H]5CO)O[C@@H]4CO)O[C@@H]3CO
inactive: outcome [1] | Potency [2] | outcome [3] | Potency [4] | outcome [5] | outcome [6] | Potency [7] | Potency [8] | Potency [9] | Potency [10] | Potency [11] | Potency [12]

CC/C=C\C#N
inactive: outcome [1] | Potency [2] | outcome [3] | Potency [4] | outcome [5] | outcome [6] | Potency [7] | Potency [8] | Potency [9] | Potency [10] | Potency [11] | Potency [12]

CC1=CC(=O)CCC1
inactive: outcome [1] | Potency [2] | outcome [3] | Potency [4] | outcome [5] | outcome [6] | Potency [7] | Potency [8] | Potency [13] | Potency [9] | Potency [10] | Potency [11] | Potency [12]

COc1ccc(COC=O)cc1
inactive: outcome [1] | Potency [2] | outcome [3] | Potency [4] | outcome [5] | outcome [6] | Potency [7] | Potency [8] | Potency [13] | Potency [11] | Potency [12]
active: Potency [10] 63.3 µM

C1COCCO1
active: Potency [13] 36.4 µM
inactive: outcome [1] | Potency [2] | outcome [3] | Potency [4] | outcome [5] | outcome [6] | Potency [7] | Potency [8] | Potency [11] | Potency [12]

C#CC(C)(O)CC(C)C (stereo not given)
inactive: outcome [1] | Potency [2] | outcome [3] | Potency [4] | outcome [5] | outcome [6] | Potency [7] | Potency [8] | Potency [13] | Potency [9] | Potency [10] | Potency [11] | Potency [12]

COCCOC(=O)CC#N
inactive: outcome [1] | Potency [2] | outcome [3] | Potency [4] | outcome [5] | outcome [6] | Potency [7] | Potency [8] | Potency [9] | Potency [10] | Potency [11] | Potency [12]

O=c1[nH]c(=O)n([C@H]2O[C@H](CO)[C@@H](O)[C@@H]2O)cc1/C=C\Br
inactive: outcome [1] | Potency [2] | outcome [3] | Potency [4] | outcome [5] | outcome [6] | Potency [7] | Potency [8] | Potency [13] | Potency [9] | Potency [10] | Potency [11] | Potency [12]

COC[C@H](c1ccc(C(F)(F)F)cc1)N1CCN(C2(C)CCN(C(=O)c3c(C)ncnc3C)CC2)C[C@H]1C
active: Potency [8] 34.7 µM
inactive: outcome [1] | Potency [2] | outcome [3] | Potency [4] | outcome [5] | outcome [6] | Potency [7] | Potency [9] | Potency [10]

OCC(O)[C@@H](O)[C@H](O)[C@H](O)CO[C@H]1O[C@H](CO)[C@@H](O)[C@H](O)[C@H]1O (stereo not given in full)
inactive: outcome [1] | Potency [2] | outcome [3] | Potency [4] | outcome [5] | outcome [6] | Potency [7] | Potency [8] | Potency [11] | Potency [12]
active: Potency [13] 19.9 µM

CC(C)COC(=O)C(C)C
active: Potency [13] 79.7 µM
inactive: outcome [1] | Potency [2] | outcome [3] | Potency [4] | outcome [5] | outcome [6] | Potency [7] | Potency [8] | Potency [11] | Potency [12]

C=C(C)C(=O)OCCC(C)OC(=O)C(=C)C (stereo not given)
inactive: outcome [1] | Potency [2] | outcome [3] | Potency [4] | outcome [5] | outcome [6] | Potency [7] | Potency [8] | Potency [13] | Potency [11] | Potency [12]
active: Potency [10] 31.7 µM

FC(F)(F)C(F)(F)C(F)(F)C(F)(F)C(F)(F)C(F)(F)C(F)(F)C(F)(F)C(F)(F)C(F)(F)F
inactive: activation [1] 0.116% [at 5.23 µM] | activity change, negative = cytotoxicity [2] 1.13% [at 8.39 µM] | caspase activation [3] -0.76% [at 8.39 µM] | activity change, negative = cytotoxicity [4] 7.28% [at 8.39 µM] | caspase-3/7 activation [5] -0.497% [at 8.39 µM] | activity change, negative = cytotoxicity [6] 5.96% [at 8.39 µM] | activation [7] -1.65% [at 8.39 µM] | activity change, negative = inhibition [8] -5% [at 10.5 µM] | activity change, negative = inhibition [13] -6.18% [at 10.5 µM] | activity change, negative = inhibition [9] -5.26% [at 10.5 µM] | activity change, negative = inhibition [10] -15.3% [at 10.5 µM] | activity change, negative = inhibition [11] 1.96% [at 6.97 µM] | activity change, negative = inhibition [12] -3.38% [at 10.5 µM]

CCCC(C)C(=O)O (stereo not given)
inactive: outcome [1] | Potency [2] | outcome [3] | Potency [4] | outcome [5] | outcome [6] | Potency [7] | Potency [11]
active: Potency [8] 34.2 µM | Potency [9] 54.1 µM | Potency [10] 68.2 µM

N#CCN(CC#N)CCN(CC#N)CC#N
inactive: outcome [1] | Potency [2] | outcome [3] | Potency [4] | outcome [5] | outcome [6] | Potency [7] | Potency [8] | Potency [13] | Potency [9] | Potency [11] | Potency [12]

CC(C)(C)C(=O)/C=C/c1ccc(Cl)cc1
inactive: outcome [1] | Potency [2] | outcome [3] | Potency [4] | outcome [5] | outcome [6] | Potency [8] | Potency [12]
active: Potency [7] 54.5 µM | Potency [13] 7.96 µM | Potency [9] 63.3 µM | Potency [10] 22.4 µM

Cc1c(F)cc2c(=O)c(C(=O)O)cn3c2c1CCC3C (stereo not given)
inactive: outcome [1] | Potency [2] | outcome [3] | Potency [4] | outcome [5] | outcome [6] | Potency [7] | Potency [8] | Potency [13] | Potency [9] | Potency [10] | Potency [11] | Potency [12]

CC(C)=CC(=O)O
inactive: outcome [1] | Potency [2] | outcome [3] | Potency [4] | outcome [5] | outcome [6] | Potency [7] | Potency [8] | Potency [13] | Potency [9] | Potency [11] | Potency [12]

Reference: PubChem BioAssay (Tox21)
